Test results as given in PubChem BioAssay (EPA / NIEHS).
Calls of active or inactive are those of the source. Rule for the calls: active = hit-call score of the fitted dose curve at least 0.9, where 1 is the maximum; inactive = score below 0.9.

What was measured:
Details in all cases: mRNA level, 48 h; actives raise or lower the signal
[1] = read-out: Cytochrome P450 3A4 (Homo sapiens) (UniProt P08684); test: LTEA_HepaRG_CYP3A4: Life Technologies and Expression Analysis (LTEA) Assay for CYP3A4 using HepaRG (AID 2283487)
Outline: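 HepaRG, 48 h exposure, 8-pt CRC from 100 uM (half-log), 0.5% DMSO, duplicates; serum-free induction medium. Readout: CYP3A4 mRNA, qRT-PCR, ACTB/GAPDH/POLR2A normalization. Bidirectional fit vs DMSO.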

[2] = read-out: DNA damage-inducible transcript 3 (DDIT3), DDIT3 (gene 1649); test: LTEA_HepaRG_DDIT3: Life Technologies and Expression Analysis (LTEA) Assay for DNA damage-inducible transcript 3 (DDIT3) using HepaRG (AID 2283488)
Outline: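 Cells are human HepaRG liver cells treated for 48 h with eight half-log concentrations up to 100 uM in 0.5% DMSO. Transcript levels come from qRT-PCR normalized to three housekeeping genes, with activity fitted in both directions relative to vehicle.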

[3] = read-out: Pro-epidermal growth factor (Homo sapiens) (UniProt P01133); test: LTEA_HepaRG_EGF: Life Technologies and Expression Analysis (LTEA) Assay for Epidermal growth factor (EGF) using HepaRG (AID 2283489)
Outline: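 EGF expression changes in human HepaRG cells are scored by bidirectional fitting relative to 0.5% DMSO controls. Chemicals are tested at eight half-log concentrations up to 100 uM for 48 h in serum-free induction medium.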

[4] = read-out: Ezrin (EZR), EZR (gene 7430); test: LTEA_HepaRG_EZR: Life Technologies and Expression Analysis (LTEA) Assay for Ezrin (EZR) using HepaRG (AID 2283491)
Outline: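 Read-out is EZR transcript level by qRT-PCR, normalized to three housekeeping genes and fitted bidirectionally against the DMSO control. Human HepaRG cells received test chemicals for 48 h at eight half-log concentrations up to 100 uM in 0.5% DMSO.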

[5] = read-out: Cytochrome P450 3A7 (Homo sapiens) (UniProt P24462); test: LTEA_HepaRG_CYP3A7: Life Technologies and Expression Analysis (LTEA) Assay for CYP3A7 using HepaRG (AID 2283492)
Outline: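 Cells were thawed, plated, cultured 48 h, then treated for a further 48 h with chemicals (eight-point half-log series from 100 uM, 0.5% DMSO). RNA was isolated and CYP3A7 expression quantified by qRT-PCR normalised to ACTB, GAPDH and POLR2A.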

[6] = read-out: CYP3A5 (gene 1577); test: LTEA_HepaRG_CYP3A5: Life Technologies and Expression Analysis (LTEA) Assay for CYP3A5 using HepaRG (AID 2283493)
Outline: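 Human HepaRG hepatic cells receive 48 h chemical treatment at eight concentrations (half-log steps from 100 uM) in 0.5% DMSO. Expression of CYP3A5 is quantified by Fluidigm qRT-PCR and normalized to three reference genes.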

[7] = read-out: Fatty Acid-Binding Protein 1 (FABP1), FABP1 (gene 2168); test: LTEA_HepaRG_FABP1: Life Technologies and Expression Analysis (LTEA) Assay for Fatty Acid-Binding Protein 1 (FABP1) using HepaRG (AID 2283494)
Outline: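 FABP1 expression by TaqMan qRT-PCR, normalised to three housekeeping genes, in HepaRG cells after 48 h chemical treatment. Eight-point half-log series topping at 100 uM in 0.5% DMSO, duplicates; gain or loss fitted relative to vehicle.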

[8] = read-out: Cytochrome P450 4A22 (Homo sapiens) (UniProt Q5TCH4); test: LTEA_HepaRG_CYP4A22: Life Technologies and Expression Analysis (LTEA) Assay for Cytochrome P450 4A22 (CYP4A22) using HepaRG (AID 2283495)
Outline: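 Cryopreserved HepaRG cells, plated and cultured 48 h, then switched to serum-free induction medium and treated 48 h (duplicates, up to 100 uM, half-log steps, 0.5% DMSO). Expression change of CYP4A22 was fitted bidirectionally against vehicle.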

[9] = read-out: Cytochrome P450 7A1 (Homo sapiens) (UniProt P22680); test: LTEA_HepaRG_CYP7A1: Life Technologies and Expression Analysis (LTEA) Assay for Cytochrome P450 7A1 (CYP7A1) using HepaRG (AID 2283496)
Outline: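 HepaRG, 48 h exposure, 8-pt half-log series from 100 uM, 0.5% DMSO vehicle, duplicates. Readout: TaqMan qRT-PCR mRNA vs three housekeeping genes; bidirectional curve fit against DMSO baseline.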

[10] = read-out: Glutathione S-Transferase (GSTA2), GSTA2 (gene 2939); test: LTEA_HepaRG_GSTA2: Life Technologies and Expression Analysis (LTEA) Assay for Glutathione S-Transferase (GSTA2) using HepaRG (AID 2283497)
Outline: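 GSTA2 transcript levels came from Fluidigm TaqMan qRT-PCR normalized to three housekeeping genes, fitted in both directions against DMSO. HepaRG cultures received chemicals for 48 h in serum-free induction medium (0.5% DMSO), 8 half-log concentrations up to 100 uM, duplicate.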

[11] = read-out: Glutamate-cysteine ligase catalytic (GCLC), GCLC (gene 2729); test: LTEA_HepaRG_GCLC: Life Technologies and Expression Analysis (LTEA) Assay for Glutamate-cysteine ligase catalytic (GCLC) using HepaRG (AID 2283498)
Outline: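 Expression by TaqMan qRT-PCR, normalized to three housekeeping genes (ACTB, GAPDH, POLR2A), with up- or down-regulation fitted against DMSO. HepaRG cells dosed in duplicate for 48 h with 8 half-log concentrations up to 100 uM, vehicle 0.5% DMSO.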

[12] = read-out: growth arrest and DNA damage 45 (GADD45G), GADD45G (gene 10912); test: LTEA_HepaRG_GADD45G: Life Technologies and Expression Analysis (LTEA) Assay for growth arrest and DNA damage 45 (GADD45G) using HepaRG (AID 2283499)
Outline: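 Human hepatic HepaRG line treated 48 h with chemicals (eight concentrations, half-log steps from 100 uM); transcript induction or repression of GADD45G scored by qRT-PCR versus DMSO vehicle.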

[13] = read-out: Glutamate-cysteine ligase regulatory (GCLM), GCLM (gene 2730); test: LTEA_HepaRG_GCLM: Life Technologies and Expression Analysis (LTEA) Assay for Glutamate-cysteine ligase regulatory (GCLM) using HepaRG (AID 2283500)
Outline: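 Endpoint is GCLM transcript level by qRT-PCR, normalized to three housekeeping genes, after 48 h chemical exposure of human HepaRG cells (0.5% DMSO vehicle, top 100 uM, half-log dilutions). Fitting was bidirectional relative to DMSO.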

[14] = read-out: Glutathione S-transferase M3 (GSTM3), GSTM3 (gene 2947); test: LTEA_HepaRG_GSTM3: Life Technologies and Expression Analysis (LTEA) Assay for Glutathione S-transferase M3 (GSTM3) using HepaRG (AID 2283501)
Outline: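 Changes in GSTM3 expression, an oxidative-stress marker, were scored by bidirectional curve fitting against 0.5% DMSO vehicle. Human HepaRG cultures received chemicals for 48 h in duplicate, highest concentration 100 uM with half-log dilutions.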

[15] = read-out: Heat shock 70 kDa protein 1 (HSPA1A), gene 3303; test: LTEA_HepaRG_HSPA1A: Life Technologies and Expression Analysis (LTEA) Assay for Heat shock 70 kDa protein 1 (HSPA1A) using HepaRG (AID 2283502)
Outline: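 Cells were plated and cultured for 48 h, then switched to serum-free induction medium. Chemicals were added at eight half-log concentrations up to 100 uM for 48 h. RNA was then isolated and HSPA1A measured by qRT-PCR with bidirectional curve fitting against DMSO.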

[16] = read-out: Hypoxia-inducible factor 1-alpha (Homo sapiens) (UniProt Q16665); test: LTEA_HepaRG_HIF1A: Life Technologies and Expression Analysis (LTEA) Assay for Hypoxia-inducible factor 1 (HIF1A) Trancription factor using HepaRG (AID 2283503)
Outline: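 HIF1A transcript level read by qRT-PCR (ACTB, GAPDH, POLR2A normalization) after 48 h chemical exposure of HepaRG cultures. Eight half-log concentrations, top 100 uM, 0.5% DMSO vehicle, duplicates; bidirectional curve fit against DMSO baseline.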

[17] = read-out: 3-Hydroxy-3-Methylglutaryl-CoA Synthase 2 (HMGCS2), HMGCS2 (gene 3158); test: LTEA_HepaRG_HMGCS2: Life Technologies and Expression Analysis (LTEA) Assay for 3-Hydroxy-3-Methylglutaryl-CoA Synthase 2 (HMGCS2) using HepaRG (AID 2283504)
Outline: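 Expression of HMGCS2 in human HepaRG liver cells is measured by qRT-PCR 48 h after dosing (highest 100 uM, half-log series, 0.5% DMSO). Values come from bidirectional concentration-response fitting with DMSO as baseline.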

[18] = read-out: HGF (gene 3082); test: LTEA_HepaRG_HGF: Life Technologies and Expression Analysis (LTEA) Assay for Hepatocyte Growth Facto (HGF) using HepaRG (AID 2283505)
Outline: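 Gain or loss of HGF mRNA in human HepaRG liver cells after 48 h chemical exposure; eight concentrations up to 100 uM with 0.5% DMSO vehicle, quantified by TaqMan qRT-PCR.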

[19] = read-out: Insulin Like Growth Factor 1 (IGF1), IGF1 (gene 3479); test: LTEA_HepaRG_IGF1: Life Technologies and Expression Analysis (LTEA) Assay for Insulin Like Growth Factor 1 (IGF1) using HepaRG (AID 2283506)
Outline: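 Cells are thawed, plated and cultured 48 h, then exposed in duplicate to chemical (highest 100 uM, half-log steps, 0.5% DMSO) for another 48 h. Total RNA is analysed by Fluidigm qRT-PCR for IGF1 expression relative to vehicle.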

Measured: AC50

Cytochrome P450 3A4 (Homo sapiens), sequence (P08684 whole entry, looked up): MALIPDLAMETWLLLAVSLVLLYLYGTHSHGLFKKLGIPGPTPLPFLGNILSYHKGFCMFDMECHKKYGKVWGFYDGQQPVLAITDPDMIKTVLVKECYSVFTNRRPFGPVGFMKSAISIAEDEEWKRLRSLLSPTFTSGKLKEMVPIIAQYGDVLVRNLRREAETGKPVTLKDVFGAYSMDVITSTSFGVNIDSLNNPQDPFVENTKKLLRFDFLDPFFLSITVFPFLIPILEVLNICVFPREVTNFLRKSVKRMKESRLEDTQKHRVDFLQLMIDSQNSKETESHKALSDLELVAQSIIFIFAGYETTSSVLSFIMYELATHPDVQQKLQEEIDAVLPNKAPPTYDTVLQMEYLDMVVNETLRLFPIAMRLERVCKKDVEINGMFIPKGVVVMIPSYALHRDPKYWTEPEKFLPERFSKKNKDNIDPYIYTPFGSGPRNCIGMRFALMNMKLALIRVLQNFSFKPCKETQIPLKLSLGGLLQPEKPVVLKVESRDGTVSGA
Hypoxia-inducible factor 1-alpha (Homo sapiens), sequence (Q16665 whole entry, looked up): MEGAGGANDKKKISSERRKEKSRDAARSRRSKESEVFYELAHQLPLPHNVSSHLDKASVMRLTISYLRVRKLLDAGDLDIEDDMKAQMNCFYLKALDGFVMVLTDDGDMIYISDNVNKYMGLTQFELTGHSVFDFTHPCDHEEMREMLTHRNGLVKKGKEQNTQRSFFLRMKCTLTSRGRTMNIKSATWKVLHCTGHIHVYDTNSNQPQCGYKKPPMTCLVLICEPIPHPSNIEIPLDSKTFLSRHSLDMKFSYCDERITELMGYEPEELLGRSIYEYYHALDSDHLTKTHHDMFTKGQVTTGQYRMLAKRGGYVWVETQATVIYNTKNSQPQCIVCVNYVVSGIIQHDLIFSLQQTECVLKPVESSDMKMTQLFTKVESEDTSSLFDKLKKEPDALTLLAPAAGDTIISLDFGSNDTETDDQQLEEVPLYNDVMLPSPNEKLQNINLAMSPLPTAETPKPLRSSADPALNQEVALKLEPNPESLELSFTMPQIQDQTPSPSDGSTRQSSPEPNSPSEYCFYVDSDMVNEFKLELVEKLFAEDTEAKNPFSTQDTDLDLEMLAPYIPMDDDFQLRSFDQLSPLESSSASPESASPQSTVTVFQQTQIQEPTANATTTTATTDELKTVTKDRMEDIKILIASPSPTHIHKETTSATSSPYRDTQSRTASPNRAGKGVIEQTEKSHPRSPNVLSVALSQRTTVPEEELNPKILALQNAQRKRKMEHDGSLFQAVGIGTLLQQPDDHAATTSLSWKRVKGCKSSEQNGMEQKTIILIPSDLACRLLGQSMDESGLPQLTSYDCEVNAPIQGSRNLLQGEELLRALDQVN
Cytochrome P450 3A7 (Homo sapiens), sequence (P24462 whole entry, looked up): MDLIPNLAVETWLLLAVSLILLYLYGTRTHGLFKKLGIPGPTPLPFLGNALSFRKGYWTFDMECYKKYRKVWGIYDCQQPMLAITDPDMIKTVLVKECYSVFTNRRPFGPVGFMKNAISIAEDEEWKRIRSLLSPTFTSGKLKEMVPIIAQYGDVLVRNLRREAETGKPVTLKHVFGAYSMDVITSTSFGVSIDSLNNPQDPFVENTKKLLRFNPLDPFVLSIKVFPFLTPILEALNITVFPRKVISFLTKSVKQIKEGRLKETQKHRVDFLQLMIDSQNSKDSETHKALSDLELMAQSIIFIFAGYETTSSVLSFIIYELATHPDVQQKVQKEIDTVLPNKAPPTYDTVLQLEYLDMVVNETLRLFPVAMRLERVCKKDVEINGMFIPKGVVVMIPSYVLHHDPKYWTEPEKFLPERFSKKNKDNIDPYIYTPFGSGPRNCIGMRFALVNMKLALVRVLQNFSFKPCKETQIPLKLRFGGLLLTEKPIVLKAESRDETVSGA

CN1COCN(Cc2cnc(Cl)s2)C1=N[N+](=O)[O-]
active: [1] 38.8 µM
inactive: all other assays above

CCCSP(=O)(OCC)Oc1ccc(Br)cc1Cl (configuration not stated)
not listed: [5]
inactive: all other assays above

C[N+]1(C)CCCCC1
not listed: [5]
inactive: all other assays above

Nc1c(Cl)cc([N+](=O)[O-])cc1Cl
active: [1] 11.5 µM | [2] 35.1 µM | [4] 50 µM | [5] 84.2 µM | [6] 27.5 µM | [7] 41.8 µM | [8] 74.2 µM | [9] 50 µM | [10] 64.7 µM | [11] 88 µM | [12] 50 µM | [14] 50 µM | [15] 26.8 µM | [16] 86.6 µM | [17] 50 µM
inactive: [3] | [13] | [18] | [19]

CCOP(=O)(NC(C)C)Oc1ccc(SC)c(C)c1 (configuration not stated)
active: [7] 23.8 µM | [8] 19.5 µM | [9] 3.62 µM | [17] 18.8 µM | [19] 50 µM
not listed: [1]
inactive: all other assays above
